Laboratory results as given in PubChem BioAssay (NCI).
This is part of a sample that, as a whole, favours compounds with a hit. Of some 83,000 tested, about 20% had one in any assay.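 Negative percent growth values reflect cell death: -40 means 40% of the cells present at the start died, and -100 means all died.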 Active and inactive are the calls of the source. How the source made its calls: active means growth percent below 10; inactive means the rest.

system: HL-60(TB) leukemia; experiment: NCI-60 one-dose screen, 48 h (100 = growth as untreated, 0 = no growth, -100 = all killed); details: 10 µM unless noted

Compound | growth
COc1cc2c(=O)n(CC3CCCCC3)c3c4cc[nH]c4ncc3c2cc1OC | 42.9% (inactive)
O=C1Nc2cc(-c3ccc(O)cc3)ccc2/C1=C/c1ccc[nH]1 | -8.12% (active)
O=C(OCc1ccc2c(Cl)cc(Cl)c(O)c2n1)N1CCNCC1 | 64.5% (inactive)
O=C1CC2c3cc(-c4cc5ccccc5o4)ccc3CCN2C(=O)N1c1ccccc1 (configuration not stated) | 69.9% (inactive)
COc1ccc(CN2C(=O)OC(C)(COC(C)=O)C2=O)cc1 (configuration not stated) | 101% (inactive)
COc1cc(NC(=O)c2cc(O)c(C/C=C(\C)CCC=C(C)C)c(O)c2)cc2c1O[C@]1(C)CC[C@@H](O)C(C)(C)[C@H]1C2 | -7.34% (active)
COc1cccc(-c2ccc3c(c2)NC(=O)/C3=C\c2ccc[nH]2)c1 | -1.26% (active)
Cc1cccc(NC(=O)c2sc3nc4c(cc3c2N)CCCC4)c1C | 9.11% (active)
N#CSc1cc(S(N)(=O)=O)ccc1N | 81.2% (inactive)
O=c1[nH]c2ccc(Cl)cc2c2ccccc12 | 130% (inactive)
Cc1cc(Nc2nc(-c3cccnc3)nc3ccccc23)n[nH]1 | 53.4% (inactive)
COc1ccc(C2=NC(=O)NC2c2ccc(OC)cc2)cc1 (configuration not stated) | 61.2% (inactive)
COc1cc2nc(C(=O)N3CCCCC3)cc(Nc3ccccc3)c2cc1OC | 96.8% (inactive)
COC(=O)c1ccc2[nH]c(O)c(C(=Nc3ccc(N(C)C(=O)CN4CCN(C)CC4)cc3)c3ccccc3)c2c1 | -14.4% (active)
Clc1ccc2c(NCCCN3CCN(c4nc(-n5ccnc5)nc5ccccc45)CC3)ccnc2c1 | 52.7% (inactive)
CCN(CC)Cc1cc(Nc2cc(C(F)(F)F)c(C#N)c3nc4ccccc4n23)ccc1O | -10.9% (active)
O=C(NCCNCCO)c1cc([N+](=O)[O-])cc([N+](=O)[O-])c1O | 102% (inactive)
CC(C)C[C@@H](NC(=O)[C@@H](Cc1ccccc1)NC(=O)c1cnccn1)B1Oc2ccc(C[C@H](NC(=O)[C@H](Cc3ccc4c(c3)OB([C@@H](CC(C)C)NC(=O)[C@@H](Cc3ccccc3)NC(=O)c3cnccn3)O4)NC(=O)[C@@H](N)CC3CCC4OB([C@@H](CC(C)C)NC(=O)[C@@H](CC5CCCCC5)NC(=O)C5CNCCN5)OC4C3)C(=O)NCCCC[C@@H]3NC(=O)[C@@H](Cc4ccccc4)NC(=O)[C@H](CC(=O)O)NC(=O)CNC(=O)[C@H](CCCNC(=N)N)NC3=O)cc2O1 (some centres not stated) | -2.54% (active)
c1ccc(Cc2ccccc2)cc1 | 112% (inactive)

Compound | growth
COC1=CC(c2ccc[nH]2)=N/C1=C\c1[nH]c(C)c(C)c1CCC(=O)OCc1ccccc1 | -39.1% (active)
C/C(=C\CCc1ccoc1)CC/C=C(\C)CCCN1CCSCC1 | 73.9% (inactive)
CN(C)CCCSc1ccccc1NC1=C(Cl)C(=O)C(Nc2ccccc2SCCCN(C)C)=C(Cl)C1=O | -34.8% (active)
Cc1nn(-c2nc3ccccc3[nH]2)c2c1C(c1ccc3c(c1)OCO3)CC(=O)N2 (configuration not stated) | -24.3% (active)
O=C(c1ccccc1)C(c1ccccc1)N1CCOCC1 (configuration not stated) | 94.4% (inactive)
N#Cc1nc(-c2ccccc2)oc1S(=O)(=O)N1CCN(c2ccc(F)cc2)CC1 | 28.1% (inactive)
CCCN(CCC)CCC(O)c1cc2c(c3ccccc13)CCCC2 (configuration not stated) | 113% (inactive)
CCOC(=O)c1ccc(NC(=O)CSC(N)=O)cc1 | 93.2% (inactive)
COc1ccc(OC)c(C2OC(c3ccc4ccccc4c3O)=NN2C(C)=O)c1 (configuration not stated) | 19% (inactive)
CN(C)CC(C)(CN(C)C)C(=O)/C=C/c1c(Cl)cccc1Cl | -5.28% (active)
Cc1nc2ccccc2c(/C=C/c2ccc(Cl)cc2)c1C(=O)/C=C/c1ccccc1 | 5.7% (active)
CC(C)=CC(=O)OC(=O)C=C(C)C | 104% (inactive)
O=S(=O)(/N=C1C=C/C(=N\S(=O)(=O)c2ccccc2)c2ccccc2\1)c1ccccc1 | 100% (inactive)
Nc1ccc(N)c2c1C(=O)c1cccc([N+](=O)[O-])c1C2=O | 17.8% (inactive)
CC(=O)C1Cc2ccccc2C1=O (configuration not stated) | 97.4% (inactive)
COc1ccc(C2=C(c3ccccc3)c3ccc(OC(C)=O)cc3OC2(C)C)cc1 | -17.1% (active)
Cc1ccnc(Nc2ccc([N+](=O)[O-])c(NCCN3CCOCC3)n2)c1 | -14.9% (active)
O=c1oc2cc(OS(=O)(=O)C3CC3)ccc2c2c1CCCCCC2 | 80.1% (inactive)
